In PubChem BioAssay (EPA / NIEHS):
Activity calls are given as the source filed them. How the source made its calls, unless noted: active means hit-call score of the fitted dose curve at least 0.9, where 1 is the maximum; inconclusive means response in the unintended direction; inactive means score below 0.9.

target: Estrogen receptor beta (Homo sapiens) (UniProt Q92731); assay: OT_ER_ERbERb_1440: Odyssey Thera (OT) 24-hour HEK293T Protein-Complementation Assay for Estrogen Receptor-beta/-beta Homodimer (AID 2283380);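 further: fluorescence gain from ER beta LBD homodimer complementation read by laser scanning cytometry; scored as signal increase over DMSO baseline for both agonists and antagonists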
Sequence (Q92731 whole entry, looked up, the tested form may be a part): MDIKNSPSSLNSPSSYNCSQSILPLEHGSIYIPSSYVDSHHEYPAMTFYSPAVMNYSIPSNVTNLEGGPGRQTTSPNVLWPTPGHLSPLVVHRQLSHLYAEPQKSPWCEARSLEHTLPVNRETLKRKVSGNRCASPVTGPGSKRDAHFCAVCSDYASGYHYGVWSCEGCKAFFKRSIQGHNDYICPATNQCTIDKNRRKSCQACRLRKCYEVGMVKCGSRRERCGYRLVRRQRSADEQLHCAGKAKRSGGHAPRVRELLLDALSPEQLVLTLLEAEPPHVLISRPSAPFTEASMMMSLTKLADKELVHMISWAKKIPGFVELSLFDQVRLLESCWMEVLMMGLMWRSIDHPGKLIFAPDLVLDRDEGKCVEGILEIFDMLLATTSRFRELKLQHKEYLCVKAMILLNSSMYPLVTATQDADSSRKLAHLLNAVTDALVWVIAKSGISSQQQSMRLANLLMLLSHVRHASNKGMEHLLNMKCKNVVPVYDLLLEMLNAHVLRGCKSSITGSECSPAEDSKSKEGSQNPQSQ
Summary of the method: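 Fluorescence increase, nuclear for agonists or whole-cell for antagonists, relative to DMSO vehicle, quantified by laser scanning cytometer after fixation and Draq5 staining. Readout from 24 h treatment of HEK293T cells carrying complementation-paired ER beta LBD (aa 310-547).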

outcome, inactive:
CC(C)c1cccc(C(C)C)c1NC(=O)NS(=O)(=O)c1cc(C(C)(C)O)co1, CCCCc1nc2cccnc2n1Cc1ccc(-c2ccccc2-c2nnn[nH]2)cc1, Cc1ccc(C(C)(C)C)c(O)c1, NC1CCCCC1, CS(=O)(=O)c1ccc([C@@H](C[C@H]2CCC(=O)C2)C(=O)Nc2cnccn2)cc1Cl, O=C(O)c1cccnc1, Cc1cn([C@H]2C=C[C@@H](CO)O2)c(=O)[nH]c1=O, COc1ccc(C(=O)Nc2nc3ccccc3c(NCc3ccccc3)c2C#N)cc1, CCCCC(CC)CO (stereo not given), O=C(O)CC(O)(CC(=O)O)C(=O)O, CCCCCCC(C=O)=Cc1ccccc1, CCCCCCC(CCCCCCCCCCC(=O)OCC(COC(C)=O)OC(C)=O)OC(C)=O (stereo not given), CN(C)CCCN(C)CCCN(C)C, C=CCc1ccc(OC)c(OC)c1, CCCCCCCC(=O)OC, CC(=O)OC1CC(C)OC(C)O1 (stereo not given), CCCCCCCCCCCCCCCCO

AC50, active:
CC1(C)C(=O)NC(=O)N1CO 57.3 µM, Oc1ccc(O)cc1 26.4 µM

target: Estrogen receptor (Homo sapiens) (UniProt P03372); assay: OT_ERa_GFPERaERE_0480: Odyssey Thera (OT) 8-hour HeLa Transcription Induction Assay for Estrogen Receptor (AID 2283381; active means hit-call score of the fitted dose curve at least 0.9, where 1 is the maximum; inactive means score below 0.9)
Sequence (P03372 whole entry, looked up): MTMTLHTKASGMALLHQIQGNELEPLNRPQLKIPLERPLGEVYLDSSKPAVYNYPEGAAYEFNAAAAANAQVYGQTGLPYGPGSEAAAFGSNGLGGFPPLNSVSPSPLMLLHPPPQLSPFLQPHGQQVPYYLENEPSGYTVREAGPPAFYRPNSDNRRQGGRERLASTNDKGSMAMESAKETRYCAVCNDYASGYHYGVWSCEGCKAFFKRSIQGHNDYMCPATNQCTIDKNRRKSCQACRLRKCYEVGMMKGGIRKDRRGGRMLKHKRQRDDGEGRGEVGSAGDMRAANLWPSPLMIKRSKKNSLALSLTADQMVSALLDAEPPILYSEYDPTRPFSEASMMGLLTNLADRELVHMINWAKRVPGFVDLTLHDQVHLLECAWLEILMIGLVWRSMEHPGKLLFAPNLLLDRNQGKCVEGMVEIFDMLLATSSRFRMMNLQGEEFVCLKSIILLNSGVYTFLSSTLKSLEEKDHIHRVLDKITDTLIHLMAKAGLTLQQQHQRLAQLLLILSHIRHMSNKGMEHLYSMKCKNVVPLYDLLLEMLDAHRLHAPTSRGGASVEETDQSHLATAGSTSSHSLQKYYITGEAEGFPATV
Summary of the method: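 HeLa cells dosed with compound and imaged by fluorescence microscopy at 8 h; GFP induction from an ERE reporter quantified by high-content image analysis and fitted as gain of signal against DMSO baseline.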

outcome, inactive:
COC(=O)CCC(=O)OC, CCCCc1nc2cccnc2n1Cc1ccc(-c2ccccc2-c2nnn[nH]2)cc1, CC(C)c1cccc(C(C)C)c1, Cc1ccc(C(C)(C)C)c(O)c1, NC1CCCCC1, CS(=O)(=O)c1ccc([C@@H](C[C@H]2CCC(=O)C2)C(=O)Nc2cnccn2)cc1Cl, COc1ccc(C(=O)Nc2nc3ccccc3c(NCc3ccccc3)c2C#N)cc1, CC1(C)C(=O)NC(=O)N1CO, O=C(O)c1[nH]n(-c2ccc(S(=O)(=O)O)cc2)c(=O)c1N=Nc1ccc(S(=O)(=O)O)cc1, c1ccc2occc2c1, O=C(O)CC(O)(CC(=O)O)C(=O)O, CCCCCCC(CCCCCCCCCCC(=O)OCC(COC(C)=O)OC(C)=O)OC(C)=O (stereo not given), CN(C)CCCN(C)CCCN(C)C, CCCCCCCC(=O)OC, CCCCCCCCCCCCCCCCO, Oc1ccc(O)cc1
